# Screens (PubChem BioAssay)
# BJeLR viab HTS: lowers viability of BJeLR cells; BJeLR fibroblasts viability, CellTiterGlo ATP luminescence, 48 h; HRASV12, hTERT and SV40 LT/ST transformed; viability loss activity score, % (no concentration beside the values); 30,000 compounds, 0.64% hits; in the data active = viability loss activity score above about 50%;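 also: higher score means fewer live cells and less ATP luminescence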
# Shh pathway inh: blocks Sonic Hedgehog signaling; AID 2313; inhibition, % (concentration not given with the values); Shh-LIGHT2 Gli-luciferase reporter, 30 h; 22,000 compounds, 2.1% hits;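 active = mean inhibition across valid replicates above about 65%, limit read from the data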;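 also: pathway switched on by Shh-conditioned medium diluted 1 in 25 in low serum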
# MITF inhib: inhibitors of MITF. TRPM1 promoter luciferase, luminescence, 24 h. inhibition, % (test concentration not listed). 37,000 compounds, 0.28% hits; in the data active = inhibition above about 85%;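 also: human melanocyte line stably carrying TRPM1 promoter luciferase reporter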
# YB-1 expr inh: YB-1 expression inhibition; AID 434959; 30,000 compounds, 0.37% hits; delta delta Cp (YB-1 minus CDIP) (test concentration not listed); U2OS, qRT-PCR YB-1 vs CDIP delta delta Cp, 16 h; stronger effect = higher value; zero = DMSO, each unit about twofold;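 active = delta delta Cp rounded down to an integer at or above 3, about 3 SD of DMSO wells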;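 also: higher means less YB-1 transcript or more CDIP transcript relative to DMSO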
# Numbers without * were called inactive; nt = no result given; ! = not active in a repeat. Shown is part of a subset that was picked to be rich in hits.
SMILES,BJeLR viab HTS,Shh pathway inh,MITF inhib,YB-1 expr inh
O=C(CC[N+](=O)[O-])OC[C@H]1O[C@@H](O)[C@H](OC(=O)CC[N+](=O)[O-])[C@@H](OC(=O)CC[N+](=O)[O-])[C@@H]1OC(=O)CC[N+](=O)[O-],2,41,9,0.29
CN[C@@H]1C[C@@]2(C)O[C@@H]([C@@H]1OC)n1c3ccccc3c3c4c(c5c6ccccc6n2c5c31)C(=O)NC4,127*,103*,101*,-0.37
CCCCn1c(=O)c(C(=O)NCc2ccccn2)c(O)c2ccccc21,nt,nt,32,nt
COC1CC(OC2CCC3(C)C(CCC4C3CCC3(C)C(C5=CC(=O)OC5)C(OC(C)=O)CC43O)C2)OC(C)C1OC1OC(COC2OC(CO)C(O)C(O)C2O)C(O)C(O)C1O (stereo unspecified),96*,3,20,0.66
CC(=O)OC[C@]12C[C@H](O)C(C)=C[C@H]1O[C@@H]1[C@H](O)[C@@H](OC(C)=O)[C@@]2(C)[C@]12CO2,119*,96*,90*,1.2
C[C@@H]1CC([C@H](O)CC2CC(=O)NC(=O)C2)C(=O)[C@@H](C)C1 (stereo partly specified),87*,68*,55,-0.021
Cc1ccc(S(=O)(=O)N2CCCCC2)cc1C(=O)Oc1cccc2cccnc12,-4,-14,-28,-0.43
Cc1[nH]c2ccccc2c1CCNCC(C)(C)C,-7,nt,nt,nt
O=C1C=C2C=C[C@@H]3C[C@@]2(O1)[C@H]1CCCCN31,-2,72*,25,-0.0014
CC1=NCCc2c1[nH]c1cc(O)ccc21,-5,80*!,1,0.043
C/C=C\C(=O)O[C@@H]1C[C@H]2O[C@@H]3C=C(C)C(=O)C[C@]3(C)[C@]1(C)[C@]21CO1,101*,65*,92*,0.98
COc1cccc(OC)c1C1=NCC(=O)Nc2c1oc1ccc(Br)cc21,55*,nt,nt,nt
NC1=C(C(=O)OCc2ccccc2)C2(C(=O)Nc3ccc(Br)cc32)C2=C(O1)C(=O)CCC2 (stereo unspecified),-3,-16,10,-0.37
COc1ccccc1OCCCn1cc(C(=O)c2ccccc2)c2ccccc21,nt,nt,9,nt
CCc1ccc(CN2CCN(Cc3ccc(CC)cc3)CC2)cc1,4,nt,nt,nt
COc1ccc2c3c([nH]c2c1)C(C)=NCC3,-1,-16,12,0.24
CN1Cc2c(ccc3c2OCO3)C2C(O)Cc3cc4c(cc3C21)OCO4 (stereo unspecified),72*,82*,23,-0.8
C[C@@H]1C[C@@H]([C@H](O)CC2CC(=O)NC(=O)C2)C(=O)[C@@H](C)C1,61*,50,72,-0.55
Cc1ccc(NC(=O)c2cccc(OC(=O)N(C)c3ccccc3)c2)cc1C,0,76*,5,0.2
C[C@@H]1O[C@@H](O[C@@H]2C=C3CCC4C(CC[C@]5(C)[C@@H](c6ccc(=O)oc6)CC[C@]45O)[C@@]3(C)CC2)[C@H](O)[C@H](O)[C@H]1O (stereo partly specified),121*,-21,42,-1.4
Cc1nc(-c2ccccc2)nc(OC(=O)N(C)C)c1Oc1cccc(C(F)(F)F)c1,3,nt,nt,nt
CCN(CC)CCc1c(C)c2ccc(O)cc2oc1=O,-1,nt,nt,nt
COc1cccc(N2CCNCC2)c1,3,nt,nt,nt
CC1=CC2OC3[C@H](O)C[C@@](C)([C@]34CO4)[C@@]2(CO)[C@H](O)C1=O (stereo partly specified),74*,40,72,-0.12
